We go through 40 compounds from PubChem BioAssay (NCATS).

The structures appear in SMILES notation. Several values for one entry are separate records, joined by “and”; a condition that tells them apart may be missing. Equal entries are not always repeated. Records with an inconclusive call do not appear. Where a call stands in place of a potency, no number is given. A structure can be active in one record and inactive in another. Activity calls are given as the source filed them. Calls come from the whole dose curve; as a rule, active = well fitted curve in the direction sought with a large enough effect; inconclusive = small, poorly fitted or top-dose-only effect, or another doubt; inactive = no such curve, though single readings can be large; an effect the other way counts as inactive or inconclusive. *1 amine or outer side, *2 acyl side, *3 side chain or, on linkers, in order; H or OH if unused. Where a SMILES comes first, the peptide text is derived from it. Bridges are numbered along the chain shown (N, C = ends). [ ]: non-standard residue; d: D form. The star is where a group is joined. ξ: configuration not given here. ΔAla(3-NHCONH2) = NC(=O)NC=C(N)C(=O)O; X2 = NC1=NCCC(C(N[*:1])C(=O)[*:2])N1; ξβ3hOrn = NCCCC(N)CC(=O)*; Dap = NC[CH](N)C(=O)O

For one assay, the target named is Cytochrome P450 3A7 (Homo sapiens) (UniProt P24462). The experiment in a line: Cytochrome P450 family 3 subfamily A member 7 (CYP3A7) small molecule antagonists: luciferase biochemical qHTS assay (AID 1963596). Note: nearly all actives have a fitted effect of over 40% in size. The note with it: P450-Glo CYP3A7 enzyme luminescence, 1 h; series mostly up to 57.4 µM. In outline: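 Compounds were screened in qHTS format for interference with CYP3A7 turnover of a proluciferin substrate. Reactions ran 1 h at room temperature after NADPH regeneration solution was added, then luciferin product was detected by luminescence.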
Cytochrome P450 3A7 (Homo sapiens), sequence (P24462 whole entry, looked up): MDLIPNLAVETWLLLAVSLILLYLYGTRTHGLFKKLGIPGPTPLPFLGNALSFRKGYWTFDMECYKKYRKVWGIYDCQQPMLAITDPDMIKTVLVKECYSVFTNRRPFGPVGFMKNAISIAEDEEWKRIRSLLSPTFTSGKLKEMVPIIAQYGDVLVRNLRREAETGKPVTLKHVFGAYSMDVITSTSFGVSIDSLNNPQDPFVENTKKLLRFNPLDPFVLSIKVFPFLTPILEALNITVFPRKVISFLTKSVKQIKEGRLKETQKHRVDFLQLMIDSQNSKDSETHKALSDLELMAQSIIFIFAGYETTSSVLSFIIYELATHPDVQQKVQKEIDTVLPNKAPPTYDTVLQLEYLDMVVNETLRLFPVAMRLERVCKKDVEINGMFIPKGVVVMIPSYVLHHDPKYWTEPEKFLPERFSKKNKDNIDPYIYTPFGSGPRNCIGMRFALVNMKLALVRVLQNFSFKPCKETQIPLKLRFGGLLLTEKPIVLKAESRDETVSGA
On the technique in general: Quantitative high-throughput screening tests each substance at several concentrations.
In the case of `Cc1coc2ccccc2c1=O`, the Potency entry is “inactive”.
On the same count and under the same terms, next, `CCn1c(=O)c(-c2ccc(Cl)cc2Cl)cc2cnc(Nc3ccc(N4CCNCC4)c(F)c3)nc21`: “inactive”.
For `NC(N)=NCCC[C@H](N)C(=O)O`, the activity change, negative = inhibition was 2.52% [at 4.83 µM] (inactive).
For `O=C(O)CCCC[P+](c1ccccc1)(c1ccccc1)c1ccccc1`, the Potency entry was “inactive”.

System in the next assay: not listed separately
Kind of assay: Viability qHTS for spleen associated tyrosine kinase inhibitor (SYKi) naive MV4-11 cells (AID 1963823). Note: nearly all actives have a fitted effect of over 40% in size. Note: potency is the fitted concentration of half-maximal effect. The note with it: MV4-11 AML viability, CellTiter-Glo luminescence, 72 h; series mostly up to 45 µM. In outline: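 Compounds were dispensed acoustically onto plates, MV4-11 cells (SYKi-naive) added at 500 per well, and plates incubated 72 hr at 37 C. CellTiter-Glo was added and luminescence measured after 10 min.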
For `NCCCC(N)CC(=O)NCC1NC(=O)C(CO)NC(=O)C(N)CNC(=O)C(C2CCN=C(N)N2)NC(=O)C(=CNC(N)=O)NC1=O` (stereo not drawn) (H-[Dap]S[Dap](ξβ3hOrn)[ΔAla(3-NHCONH2)][X2]; lactam 1-C; configuration not given here), the viability (% of control) was 84.9% [at 0.588 µM] (inactive).
Take `CC1(C)[C@@H](OC(=O)CCC(=O)O)CC[C@]2(C)[C@H]3C(=O)C=C4[C@@H]5C[C@@](C)(C(=O)O)CC[C@]5(C)CC[C@@]4(C)[C@]3(C)CC[C@@H]12`: the Potency result was “inactive”.
With `NCCNCCNCCNCCN`, the viability (% of control) is 121% [at 9.25 µM] (inactive).
For the compound `CCCNC(C)C(=O)Nc1c(C)csc1C(=O)OC` (centres undefined), the Potency entry is “inactive”.
Still for that read-out and setting: next, `CC(C)C(=O)c1c(C(C)C)nn2ccccc12`: “inactive”; `O=C(O)CC(O)C(=O)O` (centres undefined): “inactive”.
For `CC[C@@]1(c2ccccc2)NC(=O)N(C)C1=O`, the Potency entry was “inactive”.
As for `CC1(C)O[C@@H]2[C@@H](CO[C@@]3(COS(N)(=O)=O)OC(C)(C)O[C@@H]23)O1`, the Potency entry was “inactive”.
Take `CN1C(=O)CC(C)(c2ccccc2)C1=O` (centres undefined): the Potency result was “inactive”.
Take `CCOC(=O)[C@H](CCc1ccccc1)N[C@@H](C)C(=O)N1C(=O)N(C)C[C@H]1C(=O)O`: the Potency entry was “inactive”.
Consider `COC(=O)c1cc(S(N)(=O)=O)ccc1OC`, for which the Potency result was “inactive”.
Regarding `NC(CSCC(=O)O)C(=O)O` (centres undefined), the Potency result was “inactive”.
Same read-out and setting: next, `CC(C(=O)O)c1cccc(Oc2ccccc2)c1` (centres undefined): “inactive”; `CC(C)(C)NCC(O)COc1cccc2c1CCC(=O)N2` (centres undefined): “inactive”.
Consider `Cc1cc(NC(=O)C2=C(O)c3ccccc3S(=O)(=O)N2C)no1`, for which the Potency entry is “inactive”.
For the compound `CCN[C@@H]1C[C@H](N)[C@@H](OC2OC(CN)=CCC2N)[C@H](O)[C@H]1O[C@H]1OC[C@](C)(O)[C@H](NC)[C@H]1O` (some centres undefined), the viability (% of control) was 111% [at 0.588 µM] (inactive).
On to `O=C(O)/C=C\C(=O)O`, for which the Potency entry is “inactive”.
Still for that read-out and setting: the same measure for `CCOc1ccc(NC(=O)CC(C)O)cc1` (centres undefined): “inactive”; for `CCS(=O)(=O)c1ccc(OC)c(C(=O)OC)c1`: “inactive”.
Take `C#CC(C)(CC)OC(=O)c1ccccc1C(=O)O` (centres undefined): the Potency result is “inactive”.
Turning to `CCCNC(=O)NS(=O)(=O)c1ccc(Cl)cc1`, the Potency result is “inactive”.
Same read-out and setting: the same measure for `CN1Cc2cc(C(=O)N3CCC(C4CCNCC4)CC3)ccc2NC(CC(=O)O)C1=O` (centres undefined): “inactive”; for `CCOC(=O)OC(C)OC1=C(C(=O)Nc2ccccn2)N(C)S(=O)(=O)c2ccccc21` (centres undefined): “inactive”; for `O=C(Oc1ccccc1C(=O)O)c1ccccc1O`: “inactive”.
Still for that read-out and setting: the same measure for `Nc1c2c(nc3ccccc13)CCCC2O` (centres undefined): “inactive”.
The same measure, in the same setting: next, `OCC(O)CN1CCN(c2ccccc2)CC1` (centres undefined): 422 nM (active) and inactive; `[O-][n+]1cccc(CO)c1`: “inactive”.
As for `CC(C)(C)NCC(O)COc1cccc2c1C[C@H](O)[C@H](O)C2` (some centres undefined), the Potency entry is “inactive”.
As to `O=c1[nH]c(=O)n([C@H]2CCCO2)cc1F`, the Potency was 14.6 µM (active).
As for `C[C@@]12C(=O)OC(=O)[C@]1(C)C1CCC2O1`, the Potency is 2.66 µM (active).
Still for that read-out and setting: next, `CC[C@H]1CN2CCc3cc(OC)c(OC)cc3[C@@H]2C[C@@H]1C[C@H]1NCCc2cc(OC)c(OC)cc21`: 106 nM (active) and 83.3 nM (active).
The same measure, in the same setting: next, `COc1ccc2c(c1)c1c3n2CCN(C)C3=NCC1`: “inactive”.
With `CN1CCN(CC(=O)N2c3ccccc3C(=O)Nc3cccnc32)CC1`, the viability (% of control) was 98.6% [at 4.97 µM] (inactive).
Regarding `CNCc1ccc(C)c(NC(=O)c2ccc(Nc3nc(-c4ccccc4)c4ccccc4n3)cc2)c1`, the Potency is 7.42 µM (active).
Same read-out and setting: the same measure for `O=C(NCCN1CCOCC1)c1ccc(Cl)cc1`: “inactive”.
As to `O=C(O)[C@H](O)[C@@H](O)[C@H](O[C@@H]1O[C@H](CO)[C@H](O)[C@H](O)[C@H]1O)[C@H](O)CO`, the Potency entry was “inactive”.
With `Cc1coc2ccccc2c1=O`, the Potency result is “inactive”.
For the compound `CCn1c(=O)c(-c2ccc(Cl)cc2Cl)cc2cnc(Nc3ccc(N4CCNCC4)c(F)c3)nc21`, the Potency is 82 nM (active) and 118 nM (active).
`NC(N)=NCCC[C@H](N)C(=O)O`: the viability (% of control) is 90.4% [at 4.97 µM] (inactive).
Regarding `O=C(O)CCCC[P+](c1ccccc1)(c1ccccc1)c1ccccc1`, the Potency entry was “inactive”.

System in a further assay: not listed separately
Kind of assay: Viability qHTS for spleen associated tyrosine kinase inhibitor (SYKi) drug resistant MV4-11 cells (AID 1963824). Note: nearly all actives have a fitted effect of over 35% in size. Note: potency is the fitted concentration of half-maximal effect. The note with it: SYKi-resistant MV4-11 viability, CellTiter-Glo, 72 h; series mostly up to 45 µM. The procedure, abridged: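 SYK-inhibitor-resistant MV4-11 AML cells were seeded at 500 per well onto compound and cultured 72 hours (37 °C, 5% CO2). CellTiter-Glo was then added, and after 10 min at room temperature, luminescence gave viability.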
`NCCCC(N)CC(=O)NCC1NC(=O)C(CO)NC(=O)C(N)CNC(=O)C(C2CCN=C(N)N2)NC(=O)C(=CNC(N)=O)NC1=O` (stereo not drawn) (H-[Dap]S[Dap](ξβ3hOrn)[ΔAla(3-NHCONH2)][X2]; lactam 1-C; configuration not given here): the viability, % of control was 101% [at 0.588 µM] (inactive).
With `CC1(C)[C@@H](OC(=O)CCC(=O)O)CC[C@]2(C)[C@H]3C(=O)C=C4[C@@H]5C[C@@](C)(C(=O)O)CC[C@]5(C)CC[C@@]4(C)[C@]3(C)CC[C@@H]12`, the Potency entry is “inactive”.
For the compound `NCCNCCNCCNCCN`, the viability, % of control is 109% [at 9.25 µM] (inactive).
With `CCCNC(C)C(=O)Nc1c(C)csc1C(=O)OC` (centres undefined), the Potency result is “inactive”.
Still for that read-out and setting: the same measure for `CC(C)C(=O)c1c(C(C)C)nn2ccccc12`: “inactive”.
Still for that read-out and setting: next, `O=C(O)CC(O)C(=O)O` (centres undefined): “inactive”; `CC[C@@]1(c2ccccc2)NC(=O)N(C)C1=O`: “inactive”; `CC1(C)O[C@@H]2[C@@H](CO[C@@]3(COS(N)(=O)=O)OC(C)(C)O[C@@H]23)O1`: “inactive”.
Same read-out and setting: next, `CN1C(=O)CC(C)(c2ccccc2)C1=O` (centres undefined): “inactive”; `CCOC(=O)[C@H](CCc1ccccc1)N[C@@H](C)C(=O)N1C(=O)N(C)C[C@H]1C(=O)O`: “inactive”; `COC(=O)c1cc(S(N)(=O)=O)ccc1OC`: “inactive”.
`NC(CSCC(=O)O)C(=O)O` (centres undefined): the Potency entry was “inactive”.
On to `CC(C(=O)O)c1cccc(Oc2ccccc2)c1` (centres undefined), for which the Potency entry is “inactive”.
Turning to `CC(C)(C)NCC(O)COc1cccc2c1CCC(=O)N2` (centres undefined), the Potency result is “inactive”.
On the same count and under the same terms, next, `Cc1cc(NC(=O)C2=C(O)c3ccccc3S(=O)(=O)N2C)no1`: “inactive”.
`CCN[C@@H]1C[C@H](N)[C@@H](OC2OC(CN)=CCC2N)[C@H](O)[C@H]1O[C@H]1OC[C@](C)(O)[C@H](NC)[C@H]1O` (some centres undefined): the viability, % of control was 115% [at 0.588 µM] (inactive).
With `O=C(O)/C=C\C(=O)O`, the Potency result is “inactive”.
Same read-out and setting: next, `CCOc1ccc(NC(=O)CC(C)O)cc1` (centres undefined): “inactive”.
Still for that read-out and setting: the same measure for `CCS(=O)(=O)c1ccc(OC)c(C(=O)OC)c1`: “inactive”.
Consider `C#CC(C)(CC)OC(=O)c1ccccc1C(=O)O` (centres undefined), for which the Potency entry was “inactive”.
On the same count and under the same terms, the same measure for `CCCNC(=O)NS(=O)(=O)c1ccc(Cl)cc1`: “inactive”; for `CN1Cc2cc(C(=O)N3CCC(C4CCNCC4)CC3)ccc2NC(CC(=O)O)C1=O` (centres undefined): “inactive”; for `CCOC(=O)OC(C)OC1=C(C(=O)Nc2ccccn2)N(C)S(=O)(=O)c2ccccc21` (centres undefined): “inactive”.
In the case of `O=C(Oc1ccccc1C(=O)O)c1ccccc1O`, the Potency entry is “inactive”.
On the same count and under the same terms, next, `Nc1c2c(nc3ccccc13)CCCC2O` (centres undefined): 0.841 µM (active); `OCC(O)CN1CCN(c2ccccc2)CC1` (centres undefined): “inactive”; `[O-][n+]1cccc(CO)c1`: “inactive”.
`CC(C)(C)NCC(O)COc1cccc2c1C[C@H](O)[C@H](O)C2` (some centres undefined): the Potency result was “inactive”.
On the same count and under the same terms, next, `O=c1[nH]c(=O)n([C@H]2CCCO2)cc1F`: 10.6 µM (active) and 9.2 µM (active); `C[C@@]12C(=O)OC(=O)[C@]1(C)C1CCC2O1`: 2.99 µM (active).
On to `CC[C@H]1CN2CCc3cc(OC)c(OC)cc3[C@@H]2C[C@@H]1C[C@H]1NCCc2cc(OC)c(OC)cc21`, for which the Potency is 133 nM (active) and 93.4 nM (active).
The same measure, in the same setting: the same measure for `COc1ccc2c(c1)c1c3n2CCN(C)C3=NCC1`: “inactive”.
Regarding `CN1CCN(CC(=O)N2c3ccccc3C(=O)Nc3cccnc32)CC1`, the viability, % of control is 96.6% [at 4.97 µM] (inactive).
For `CNCc1ccc(C)c(NC(=O)c2ccc(Nc3nc(-c4ccccc4)c4ccccc4n3)cc2)c1`, the Potency is 7.42 µM (active).
Turning to `O=C(NCCN1CCOCC1)c1ccc(Cl)cc1`, the Potency entry is “inactive”.
For `O=C(O)[C@H](O)[C@@H](O)[C@H](O[C@@H]1O[C@H](CO)[C@H](O)[C@H](O)[C@H]1O)[C@H](O)CO`, the Potency entry is “inactive”.
As for `Cc1coc2ccccc2c1=O`, the Potency result is “inactive”.
For the compound `CCn1c(=O)c(-c2ccc(Cl)cc2Cl)cc2cnc(Nc3ccc(N4CCNCC4)c(F)c3)nc21`, the Potency is 231 nM (active) and 186 nM (active).
Regarding `NC(N)=NCCC[C@H](N)C(=O)O`, the viability, % of control is 98.3% [at 4.97 µM] (inactive).
As to `O=C(O)CCCC[P+](c1ccccc1)(c1ccccc1)c1ccccc1`, the Potency entry was “inactive”.
